Growth inhibition, inhibition and outcome data for 20 molecules are collected here from PubChem BioAssay.

A short description of assay [1]: antimalarial activity against Dd2 strain (AID 2302;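 active = growth inhibition above 50% at the single 2 µM test dose, taken to imply half-maximal potency below 2 µM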;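 note: 0% = DMSO untreated growth and 100% = chloroquine plus artemisinin killed control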). The conditions noted are these: P. falciparum Dd2 in RBCs, LDH growth readout, 72 h; at 2 µM; active compounds read high.
Assay [2] can be described thus: human hepatoma cell viability loss – ATP luminescence, cytotoxicity control for P. falciparum antimalarial project, primary screen (AID 2303;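 active = inhibition above 50%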;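 note: 0% = DMSO wells and 100% = digitonin-killed cells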). The conditions noted are these: HepG2 viability, 24-48 h, at 10 µM, active compounds read high.
In assay [3] the target is L-lactate dehydrogenase (Plasmodium falciparum (isolate CDC / Honduras)) (UniProt Q27743). Nature of the assay: PfLDH activity inhibition – cell lysate, 3D7 strain, counter-screen for P. falciparum growth inhibition project (AID 2304).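 Note: 0% = vehicle and 100% = reference inhibitor.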 Particulars: P. falciparum 3D7 crude extract, LDH APAD/NBT absorbance; at 2 µM; active compounds read high. (A counterscreen serves to expose hits that act by an unwanted route or on another target.)
Sequence of L-lactate dehydrogenase (Plasmodium falciparum (isolate CDC / Honduras)) (Q27743 whole entry, looked up): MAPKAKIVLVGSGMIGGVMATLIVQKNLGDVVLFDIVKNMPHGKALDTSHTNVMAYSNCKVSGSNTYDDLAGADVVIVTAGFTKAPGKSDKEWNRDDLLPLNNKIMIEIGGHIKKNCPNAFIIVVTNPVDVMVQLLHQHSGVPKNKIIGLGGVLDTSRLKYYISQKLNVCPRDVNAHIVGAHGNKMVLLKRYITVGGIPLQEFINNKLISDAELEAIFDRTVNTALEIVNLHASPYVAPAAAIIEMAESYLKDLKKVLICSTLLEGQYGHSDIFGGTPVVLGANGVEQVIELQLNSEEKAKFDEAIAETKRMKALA

Assay [4] can be described thus: inhibition of 3D7 malaria parasite growth – strain 3D7 (AID 2306).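 Note: 0% = DMSO wells and 100% = chloroquine plus artemisinin control wells.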 The conditions noted are these: P. falciparum 3D7 erythrocytic growth, LDH absorbance, 72 h; at 2 µM; active compounds read high.
Assay [5] has as its target Calcium-dependent protein kinase 1 (Plasmodium falciparum (isolate 3D7)) (UniProt P62344). Nature of the assay: PfCDPK1 kinase inhibitors, biochemical, TCAMS library (AID 1159585; cut-off not given, nearly all actives have IC50 up to about 0.98 µM;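 note: inhibitors leave more ATP so luminescence rises with inhibition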). The conditions noted are these: recombinant PfCDPK1, Kinase-Glo ATP depletion luminescence. Background: Kinase-Glo measures the ATP left after a reaction by luminescence.
Assay [6] addresses Plasmodium falciparum protein kinase 6 (PK6, PF3D7_1337100) (UniProt Q8IDW1). Nature of the assay: PfPK6 kinase inhibitors, biochemical, TCAMS library (AID 1159586). The conditions noted are these: recombinant PfPK6, Kinase-Glo ATP depletion luminescence.
In assay [7] the target is Protein kinase 7 (PK7), Plasmodium falciparum 3D7 (PF3D7_0213400) (UniProt Q7YTF7). Nature of the assay: inhibition of Plasmodium PK7 catalytic activity – biochemical, TCAMS antimalarial set, Kinase-Glo luminescence (AID 1159587). Particulars: recombinant PfPK7, Kinase-Glo ATP depletion luminescence.
Sequence of Protein kinase 7 (PK7), Plasmodium falciparum 3D7 (PF3D7_0213400) (Q7YTF7 1-343): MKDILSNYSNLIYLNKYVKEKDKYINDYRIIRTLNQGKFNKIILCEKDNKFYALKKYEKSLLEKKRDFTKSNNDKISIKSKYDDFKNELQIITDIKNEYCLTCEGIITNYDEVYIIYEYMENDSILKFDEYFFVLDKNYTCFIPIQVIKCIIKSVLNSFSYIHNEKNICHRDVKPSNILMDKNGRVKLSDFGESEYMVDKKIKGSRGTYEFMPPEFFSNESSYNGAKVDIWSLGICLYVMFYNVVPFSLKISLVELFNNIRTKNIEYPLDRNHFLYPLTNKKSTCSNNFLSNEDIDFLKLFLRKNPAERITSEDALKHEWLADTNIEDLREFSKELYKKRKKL
In assay [8] the target is Calcium-dependent protein kinase 4 (Plasmodium falciparum (isolate 3D7)) (UniProt Q8IBS5). As to the kind of experiment: PfCDPK4 kinase inhibitors, biochemical, TCAMS library (AID 1159588; cut-off not given, nearly all actives have IC50 up to about 0.91 µM). Particulars: recombinant PfCDPK4, Kinase-Glo ATP depletion luminescence.
Sequence of Calcium-dependent protein kinase 4 (Plasmodium falciparum (isolate 3D7)) (Q8IBS5 whole entry, looked up): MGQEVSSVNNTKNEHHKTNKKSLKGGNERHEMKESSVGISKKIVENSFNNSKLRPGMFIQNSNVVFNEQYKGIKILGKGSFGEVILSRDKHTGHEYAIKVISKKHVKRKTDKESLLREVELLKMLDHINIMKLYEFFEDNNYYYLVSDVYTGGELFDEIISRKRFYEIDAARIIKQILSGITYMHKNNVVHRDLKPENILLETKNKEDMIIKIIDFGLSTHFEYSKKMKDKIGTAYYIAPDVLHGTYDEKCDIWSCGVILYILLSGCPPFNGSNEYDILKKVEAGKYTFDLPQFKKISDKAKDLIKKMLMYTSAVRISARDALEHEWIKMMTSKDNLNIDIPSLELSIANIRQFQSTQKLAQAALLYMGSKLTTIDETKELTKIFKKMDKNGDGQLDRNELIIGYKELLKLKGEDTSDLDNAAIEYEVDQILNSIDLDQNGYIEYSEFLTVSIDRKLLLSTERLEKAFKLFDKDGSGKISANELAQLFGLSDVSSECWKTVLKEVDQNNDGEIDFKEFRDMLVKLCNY

SMILES strings stand for the structures. Unmarked numbers belong to inactive results. For some of these results: Measured potencies and affinities stand elsewhere. Active and inactive are the calls of the source. Unless noted, the rule behind the calls is not given here.

The term inhibition denotes the relative decrease from the control value, in per cent.

Sequence of Calcium-dependent protein kinase 1 (Plasmodium falciparum (isolate 3D7)) (P62344 whole entry, looked up): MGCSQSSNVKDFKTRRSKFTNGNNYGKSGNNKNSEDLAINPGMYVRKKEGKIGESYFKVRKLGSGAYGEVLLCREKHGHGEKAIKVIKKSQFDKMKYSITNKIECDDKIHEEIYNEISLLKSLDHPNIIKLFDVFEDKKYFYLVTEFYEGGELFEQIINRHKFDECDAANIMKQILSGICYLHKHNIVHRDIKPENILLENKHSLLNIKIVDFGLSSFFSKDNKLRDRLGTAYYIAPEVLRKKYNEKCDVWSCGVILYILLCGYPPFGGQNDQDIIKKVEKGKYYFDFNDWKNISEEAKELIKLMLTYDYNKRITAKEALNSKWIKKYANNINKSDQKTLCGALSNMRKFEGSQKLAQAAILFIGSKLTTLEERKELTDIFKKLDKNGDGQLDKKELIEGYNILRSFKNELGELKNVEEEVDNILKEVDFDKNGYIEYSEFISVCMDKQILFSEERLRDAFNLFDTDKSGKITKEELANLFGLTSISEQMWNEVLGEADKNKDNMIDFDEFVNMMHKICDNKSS
Sequence of Plasmodium falciparum protein kinase 6 (PK6, PF3D7_1337100) (Q8IDW1 1-305): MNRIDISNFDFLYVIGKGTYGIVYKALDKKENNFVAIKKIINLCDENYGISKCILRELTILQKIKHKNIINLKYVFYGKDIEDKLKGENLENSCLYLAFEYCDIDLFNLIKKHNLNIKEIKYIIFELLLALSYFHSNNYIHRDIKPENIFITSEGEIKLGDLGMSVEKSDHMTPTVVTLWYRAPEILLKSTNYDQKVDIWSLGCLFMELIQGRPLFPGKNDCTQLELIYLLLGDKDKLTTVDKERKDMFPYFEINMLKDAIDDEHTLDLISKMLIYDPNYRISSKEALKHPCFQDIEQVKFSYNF

Turning to `CC(C)c1ccc(NC(=O)c2ccc(NCCCN(C)Cc3ccccc3)c([N+](=O)[O-])c2)cc1`, the growth inhibition in assay [1] is 35%; in assay [4] it was 101% (active). Also, the inhibition is 21% in assay [2] and -2% in assay [3]. The outcome in assay [5], in assay [6], in assay [7] and in assay [8] was inactive.
On to `COc1ccc2c(Nc3ccc(N4CCN(C)CC4)cc3)cc(C)nc2c1`, for which the growth inhibition is 9% in assay [1] and 101% (active) in assay [4]. Also, the results for the inhibition in assay [2] and in assay [3] were 23% and -2%, respectively. Moreover, the result in assay [5], in assay [6], in assay [7] and in assay [8] was inactive.
On to `CCNc1cc(C(=O)N[C@@H](Cc2ccccc2)[C@H](O)CNC2(CC)CCCCC2)cc(N2CCCCS2(=O)=O)c1`, for which the growth inhibition in assay [1] and in assay [4] was 98% (active) in each case. For the same molecule, the inhibition in assay [2] was 3%; in assay [3] it was -3%. The result in assay [5], in assay [6], in assay [7] and in assay [8] was inactive.
For the molecule `O=C(O)Cc1ccc(-c2c[nH]c3ncc(-c4cccc5ncccc45)cc23)cc1`, the growth inhibition in assay [1] is 0%; in assay [4], 95% (active). Further, the inhibition is 7% in assay [2] and 1% in assay [3]. Moreover, the outcome in assay [5], in assay [6], in assay [7] and in assay [8] was inactive.
Consider `COc1ccccc1CCNC(=O)c1cc(Br)cc(N2CCN(c3ccncc3)CC2)c1`, for which the values for the growth inhibition in assay [1] and in assay [4] were 32% and 84% (active), respectively. Moreover, the figures for the inhibition in assay [2] and in assay [3] were 38% and 4%, respectively. For the same molecule, the outcome in assay [5], in assay [6], in assay [7] and in assay [8] was inactive.
In the case of `c1ccc(-c2cc3cccc(-c4nc5ccncc5[nH]4)c3o2)cc1`, the growth inhibition is 95% (active) in assay [1] and 100% (active) in assay [4]. The inhibition in assay [2] was 37%; in assay [3], -6%. Further, the result in assay [5], in assay [6], in assay [7] and in assay [8] was inactive.
`CCN(CC)CCNC(=O)/C(=C/C=C/c1cc2cc(Cl)c(Cl)cc2[nH]1)OC`: the growth inhibition in assay [1] is 31%; in assay [4] it was 88% (active). Further, the inhibition in assay [2] is 30%; in assay [3], -4%. In addition, the result in assay [5], in assay [6], in assay [7] and in assay [8] was inactive.
As for `CN1CCN(c2ccc(Cl)cc2NC(=O)C2COc3ccccc3O2)CC1` (stereo not given), the growth inhibition was 44% in assay [1] and 99% (active) in assay [4]. Moreover, the inhibition in assay [2] and in assay [3] was 2% throughout. Moreover, the outcome in assay [5], in assay [6], in assay [7] and in assay [8] was inactive.
`NCC1CCCN1Cc1cccc(-c2cccc(-c3nc4ccc(F)cc4[nH]3)c2)c1` (stereo not given): the growth inhibition in assay [1] was 65% (active); in assay [4], 101% (active). Further, the figures for the inhibition in assay [2] and in assay [3] were 10% and 5%, respectively. The result in assay [5], in assay [6], in assay [7] and in assay [8] was inactive.
Take `CCCc1cc(OC)c(C[C@@H]2c3cc(O)c(Cl)cc3CCN2C)cc1OC`: the growth inhibition in assay [1] and in assay [4] was 98% (active) in each case. For the same molecule, the inhibition in assay [2] was 3%; in assay [3] it was 8%. Further, the outcome in assay [5], in assay [6], in assay [7] and in assay [8] was inactive.
For `CCc1cc2c(Sc3nnc(N)s3)ncnc2s1`, the growth inhibition in assay [1] was 65% (active); in assay [4], 99% (active). In addition, the results for the inhibition in assay [2] and in assay [3] were -20% and -4%, respectively. Also, the outcome in assay [5], in assay [6], in assay [7] and in assay [8] was inactive.
`NC(=O)c1cnc2cc(-c3ccoc3)ccc2c1Nc1ccc(NC(=O)Nc2ccccc2Cl)cc1`: the growth inhibition was 76% (active) in assay [1] and 100% (active) in assay [4]. Besides, the values for the inhibition in assay [2] and in assay [3] were 39% and -5%, respectively. Also, the result in assay [5], in assay [6], in assay [7] and in assay [8] was inactive.
In the case of `O=C(Nc1ccc(Cl)cc1)N[C@H]1CCN(CCCCCNC(=O)[C@@H]2C[C@H]2c2ccc(Cl)c(Cl)c2)C1`, the growth inhibition is 1% in assay [1] and 96% (active) in assay [4]. For the same molecule, the results for the inhibition in assay [2] and in assay [3] were 24% and 1%, respectively. In addition, the result in assay [5], in assay [6], in assay [7] and in assay [8] was inactive.
In the case of `CCCCN=C(N)Nc1ccc(OCCCOc2ccc(NC(N)=NCCCC)cc2)cc1`, the growth inhibition in assay [1] is 97% (active); in assay [4] it was 96% (active). Further, the inhibition is 15% in assay [2] and 4% in assay [3]. Also, the outcome in assay [5], in assay [6], in assay [7] and in assay [8] was inactive.
For `COCCOc1cccc(CN2CCC(c3cc4nc(C)cc(C(F)(F)F)n4n3)C2)c1` (stereo not given), the growth inhibition in assay [1] was 74% (active); in assay [4] it was 85% (active). Besides, the inhibition in assay [2] was 25%; in assay [3], 2%. Besides, the outcome in assay [5], in assay [6], in assay [7] and in assay [8] was inactive.
For the molecule `CCOc1ccc2nc(N(CCCn3ccnc3)C(=O)C=Cc3cccs3)sc2c1`, the growth inhibition in assay [1] and in assay [4] was 97% (active) in each case. Besides, the inhibition in assay [2] and in assay [3] was -1% in each case. The result in assay [5], in assay [6], in assay [7] and in assay [8] was inactive.
As to `CN1CCN(C(C(=O)NCc2cc(Cl)cc(Cl)c2)c2ccc(NC(=O)Nc3ccccc3)cc2)CC1` (stereo not given), the growth inhibition in assay [1] was 43%; in assay [4], 98% (active). Also, the results for the inhibition in assay [2] and in assay [3] were 23% and -5%, respectively. The result in assay [5], in assay [6], in assay [7] and in assay [8] was inactive.
On to `CNCCNCc1cccc(-c2cccc(-c3nc4ccc(F)cc4[nH]3)c2)c1`, for which the figures for the growth inhibition in assay [1] and in assay [4] were 15% and 98% (active), respectively. The inhibition in assay [2] was 20%; in assay [3], -2%. Further, the outcome in assay [5], in assay [6], in assay [7] and in assay [8] was inactive.
With `OC1(C(F)(F)F)CC(c2ccccc2)=NN1c1nncc(-c2ccccc2)n1` (stereo not given), the values for the growth inhibition in assay [1] and in assay [4] were 3% and 99% (active), respectively. Besides, the figures for the inhibition in assay [2] and in assay [3] were -3% and -5%, respectively. In addition, the outcome in assay [5], in assay [6], in assay [7] and in assay [8] was inactive.
`Nc1nc(N)c2c(ccn2Cc2cc3c(cc2Cl)OCO3)n1`: the figures for the growth inhibition in assay [1] and in assay [4] were 11% and 98% (active), respectively. The values for the inhibition in assay [2] and in assay [3] were 67% (active) and -3%, respectively. Further, the outcome in assay [5], in assay [6], in assay [7] and in assay [8] was inactive.
